High-throughput results as filed in PubChem BioAssay.
A selection: hits, their analogues and other compounds. The true share with any hit is near 13%.
USP30 block – inhibitors of human USP30 deubiquitinase; Ubiquitin carboxyl-terminal hydrolase 30 (Homo sapiens), Q70CQ3; inhibition, % at 25 µM; purified USP30, Ub-rhodamine cleavage fluorescence; 47,000 tested, 5.3% active; AID 1645860, 2021
USP8 block – inhibitors of human USP8 deubiquitinase; Ubiquitin carboxyl-terminal hydrolase 8 (Homo sapiens), P40818; purified USP8, Ub-rhodamine cleavage fluorescence, 30 min; inhibition, % at 20 µM; 47,000 tested, 4.2% active; AID 1645853, 2021
USP28 inh – inhibitors of human USP28 deubiquitinase; Ubiquitin carboxyl-terminal hydrolase 28 (Homo sapiens), Q96RU2; purified USP28, Ub-rhodamine cleavage fluorescence, 30 min; AID 1645857, 2021; inhibition, % at 25 µM; 47,000 tested, 3% active
USP17 inh – inhibitors of human USP17 deubiquitinase; 47,000 tested, 6.5% active; inhibition, % at 50 µM; purified USP17, Ub-rhodamine cleavage fluorescence, 3 h; AID 1645855, 2021; Ubiquitin carboxyl-terminal hydrolase 17-like protein 5 (Homo sapiens), A8MUK1
Target sequence (A8MUK1 whole entry, looked up): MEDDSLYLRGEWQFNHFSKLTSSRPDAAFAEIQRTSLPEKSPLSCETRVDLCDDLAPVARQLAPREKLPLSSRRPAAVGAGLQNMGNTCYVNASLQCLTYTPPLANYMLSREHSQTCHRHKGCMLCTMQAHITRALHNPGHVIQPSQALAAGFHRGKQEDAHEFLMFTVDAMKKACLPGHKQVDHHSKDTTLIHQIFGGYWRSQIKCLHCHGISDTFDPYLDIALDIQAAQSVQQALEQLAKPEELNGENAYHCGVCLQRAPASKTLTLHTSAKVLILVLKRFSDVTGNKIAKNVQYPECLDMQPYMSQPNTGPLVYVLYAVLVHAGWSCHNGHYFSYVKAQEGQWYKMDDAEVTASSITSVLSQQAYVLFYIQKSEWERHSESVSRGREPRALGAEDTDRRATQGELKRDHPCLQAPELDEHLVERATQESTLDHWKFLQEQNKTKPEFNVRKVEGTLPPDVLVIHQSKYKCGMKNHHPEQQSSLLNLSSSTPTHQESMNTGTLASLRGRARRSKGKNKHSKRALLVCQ
Of the large screens only hits and unclear results are named; the others gave an inactive call. Rule as the data show it: active = inhibition above about 30%; inactive = the rest.

Cc1cccc(N2CCN(C(=O)Cn3c(=O)[nH]c4ccccc4c3=O)CC2)c1C	none
CNC(=O)Nc1cnn(-c2ncncc2N2CCC(C)CC2)c1	none
O=C1c2c(O)c(Cl)cc3c2[C@@]2(Oc4ccc(O)c5c4[C@]3(O2)[C@@H]2O[C@@H]2C5=O)[C@@H]2O[C@H]12	USP30 block 44.1, USP28 inh 90.2, USP17 inh 80.1
Cc1cn2nnc(C(=O)NCc3ccccc3C(F)(F)F)c2c(=O)[nH]1	none
CCOC(=O)c1oc2nc(-c3ccccc3)cc(-c3cccs3)c2c1N	none
O=C(Nc1ccc2c(c1)CCC2)c1cc2ccccc2s1	USP28 inh 33
O=c1c(NCCN2CCCC2)nc2ccncc2n1Cc1ccccc1	USP17 inh 66 (no result: USP30 block, USP28 inh)
Cc1cc(C)cc(Nc2nc3ccncc3n(Cc3ccccc3)c2=O)c1	none
CC(=O)O[C@H]1C(=O)/C=C/C(=O)[C@@]23C(=O)N[C@@H](Cc4c[nH]c5ccccc45)[C@@H]2[C@H](C)[C@@]2(C)O[C@H]2[C@@H]3/C=C/C[C@H](C)/C=C/1C	none
Cc1ccc(F)cc1NC(=O)Cc1cn2ccccc2n1	none
CC(=O)N1CCN(c2cc(-c3noc([C@@H]4CCCN4Cc4ccncc4)n3)ccn2)CC1	none
COc1ccc(C(=O)Nc2ccc(Cn3cncn3)cc2)cc1F	USP28 inh 35
CC[C@H]1C[C@H](C)[C@@]2(NC1=O)O[C@@H](C[C@H](O)[C@@H](C)CC/C=C/C=C(\C)[C@@H]1C/C=C/C=C/[C@H](O)[C@H](C)[C@@H](O)[C@@H](CCC(C)=O)C(=O)N[C@@H](C(C)C)C(=O)N[C@@H](Cc3cccc(O)c3)C(=O)N3CCC[C@H](N3)C(=O)O1)[C@H](C)[C@H](O)[C@@H]2C	none
O=C(Nc1ccc(Oc2cccc3cccnc23)cc1)c1cccs1	USP28 inh 86
O=C(CC1CCCC1)Nc1cc(F)c2nc(N3CCOCC3)ccc2c1	USP8 block 70.7
O=C1Cc2cc(S(=O)(=O)Nc3ccc(Cl)cc3)cc3c2N1CCC3	none
O=C(Cc1n[nH]c(Cc2ccc(F)cc2)n1)NC1CCCCCC1	USP8 block 42
CC1CCN(C(=O)Cn2cc(SCC(=O)Nc3ccc4c(c3)OCCO4)c3ccccc32)CC1	USP28 inh 38
Cc1ccc(Cn2c(CCCC(=O)Nc3ccc(C)cc3C)nc3cccnc32)cc1	none
Cc1cc2cc(CCNC(=O)c3ccc(F)cc3)c(=O)[nH]c2cc1C	none
CCN1[C@H]2CCNCC[C@@H]2Oc2ccccc2S1(=O)=O	none
COc1ccc(C)cc1N(C(=O)Cc1ccccc1)c1nc2ccccc2s1	none
O=C(NCc1ccco1)N1CCN(Cc2nc3cccnc3n2-c2ccccc2)CC1	none
Cc1ccsc1CN(C(=O)COc1ccc([N+](=O)[O-])cc1)C1CCS(=O)(=O)C1 (stereo unspecified)	none
Cc1cc2nc(C3CCN(C(=O)c4cnccn4)CC3)cc(=O)n2[nH]1	none
O=C(Cc1cccc2ccccc12)Nc1nc2c(s1)CCc1ccccc1-2	none
CCC(=O)Nc1cccnc1-c1ccc(C(=O)NCc2ccc(C)cc2)cc1	none
CC(=O)c1cccc(NC(=O)C(C)OC(=O)c2cc3ccccc3[nH]2)c1 (stereo unspecified)	USP30 block 45, USP28 inh 36, USP17 inh 60
CCc1ccc(-n2c(=O)c3ccccc3n(CC(=O)NC3CCCC3)c2=O)cc1	USP30 block 52, USP28 inh 31, USP17 inh 62
CCN(CC)c1cc(C)c2cc(NC(=O)c3ccncc3)ccc2n1	USP28 inh 71
Cc1ccnc(NC(=O)c2ccn(COc3ccc(Cl)cc3)n2)c1	USP30 block 71.7, USP8 block 31.0, USP17 inh 46.6
COCCCn1c(C(=O)NCCC(C)C)cc2c(=O)n3ccccc3nc21	USP30 block 34.2, USP17 inh 32.2
CC(Sc1n[nH]c2nc3ccccc3n12)C(=O)Nc1ccc2c(c1)OCCO2 (stereo unspecified)	USP17 inh 38.7
O=C(CSc1ncnc2c1cnn2-c1ccccc1)Nc1ccccc1-c1ccccc1	USP30 block 31
COc1ccc(NC(=O)C2CC2)cc1NS(=O)(=O)c1ccc(F)cc1	none
CSCc1cc(NCc2ccccc2)nc(-c2ccncc2)n1	USP30 block 41
Cc1cc(C)c2cc(CN(C(=O)Nc3cccc(Cl)c3)C3CCCC3)c(=O)[nH]c2c1	none
COc1ccc(Cl)cc1NC(=O)COC(=O)c1cc2ccccc2oc1=O	USP8 block 70.4
COc1ccc(S(=O)(=O)N2CCCC(c3nnc4ccccn34)C2)cc1 (stereo unspecified)	none
Cc1ccc(CNC(=O)c2nc(-c3ccc4c(c3)OCC(=O)N4C)no2)cc1	USP30 block 41
CCn1nnc2c(NCCC3=CCCCC3)ncnc21	none
O=C(Cn1c(=O)n(Cc2ccc(F)cc2)c(=O)c2ncccc21)NCc1ccc(F)cc1	USP8 block 44 (no result: USP17 inh)
CCn1cc(C(=O)Nc2ccc3ccccc3c2)c(=O)c2ccc(C)nc21	USP17 inh 32.7
O=S1(=O)NC(=NCCc2cccc(F)c2)c2ccccc21	USP30 block 34, USP17 inh 49
O=C(c1cc2c(s1)CN(C1CC1)C2)N1CCN(c2ccccn2)CC1	USP17 inh 40.4
COc1cccc(CNC(=O)CCC(=O)Nc2ccc3nc(N4CCCCC4)cc(C)c3c2)c1	none
O=C(NCCN1CCN(C(=O)c2c(F)cccc2F)CC1)C(=O)Nc1ccc(F)cc1	none
COc1ccc(/C=C\NC=O)cc1	none
O=C(NC1CC1)C1CCN(c2cnc(N3CCCCC3)nc2)CC1	none
CCCCCCCCC/C=C/C(=O)CCc1c(O)c(C=O)c2c(c1O)C(=O)OC2O (stereo unspecified)	USP8 block 31, USP28 inh 71, USP17 inh 75
O=C(CCCc1c[nH]c2ccccc12)Nc1ccc2c(c1)OCCO2	USP28 inh 75
CC(Oc1ccccc1)C(=O)N1CCC2(CC1)NC(=O)N(CCc1ccccc1)C2=O (stereo unspecified)	none
CC(=O)N1CCc2cc(S(=O)(=O)Nc3ccccc3C)ccc21	none
COc1ccccc1CNC(=O)C1CCCN(S(=O)(=O)N2CCOCC2)C1 (stereo unspecified)	none
CC(=O)Nc1cccc(-c2cnc3sc(NC4CCCCC4)nn23)c1	USP8 block 47
Nc1ccccc1SC(CC(=O)c1ccc(Cl)cc1)c1ccsc1 (stereo unspecified)	USP8 block 72.7, USP17 inh 53.3
Cc1ccc(C(=O)N2CCCC(Cc3cncc(-c4cnc(C)n4C)n3)C2)cn1 (stereo unspecified)	none
CCOc1ccc2[nH]c(=O)c(-c3nc4ccc(C)cn4c3NCc3ccccc3)cc2c1	USP28 inh 32, USP17 inh 49
CC1CCCN(C(=O)Cc2nnc3cc(-c4nc(C5CC5)no4)ccn23)C1 (stereo unspecified)	none
